Hits are enriched below; roughly 5.7% of the tested compounds scored in any of these assays.
Giardia kill: Small Molecules that selectively kill Giardia lamblia: qHTS | activity change, % at 7.66 µM, hits read low | AID 540267, 2011 | 340,000 compounds, 0.15% hits | Giardia lamblia trophozoite viability; in the data active means activity change below about -80%; inconclusive means between about -30% and that limit;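 further: parasites exposed to compound for two days anaerobically before the ATP read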
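Viability, read as ATP luminescence: trophozoites at 100 cells/well, compound added, 48 hrs anaerobic at 37 deg C, then 15-30 min room-temperature development before reading.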
KB-V1 MDR tox: qHTS assay for MDR1-selective chemotherapeutics: Primary screen using the drug-selected MDR subline cells KB-V1; 400,000 compounds, 3.4% hits; AID 1347076, 2019; Potency, µM (doses to about 46.1 µM), most hits filed as cytotoxic; KB-V1 MDR cells viability, CellTiter-Glo, 72 h; further: nearly all actives have a fitted effect of over 60% in size
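In this primary screen, KB-V1 cells overexpressing P-gp are incubated with library compounds (lowest to highest concentration) for 72 h at 37 degrees C before a luminescent ATP viability read.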
PI4K2A inh: qHTS for small molecular inhibitors of PI4K2A; activity change, negative = inhibition, % at 76.9 µM; 420,000 compounds, 0.13% hits; purified PI4K2A, ADP-Glo luminescence, 1 h; active compounds read low; in the data active means activity change below about -50%; inconclusive means mostly about -30% to -49%
Target sequence (Q9BTU6 whole entry, looked up): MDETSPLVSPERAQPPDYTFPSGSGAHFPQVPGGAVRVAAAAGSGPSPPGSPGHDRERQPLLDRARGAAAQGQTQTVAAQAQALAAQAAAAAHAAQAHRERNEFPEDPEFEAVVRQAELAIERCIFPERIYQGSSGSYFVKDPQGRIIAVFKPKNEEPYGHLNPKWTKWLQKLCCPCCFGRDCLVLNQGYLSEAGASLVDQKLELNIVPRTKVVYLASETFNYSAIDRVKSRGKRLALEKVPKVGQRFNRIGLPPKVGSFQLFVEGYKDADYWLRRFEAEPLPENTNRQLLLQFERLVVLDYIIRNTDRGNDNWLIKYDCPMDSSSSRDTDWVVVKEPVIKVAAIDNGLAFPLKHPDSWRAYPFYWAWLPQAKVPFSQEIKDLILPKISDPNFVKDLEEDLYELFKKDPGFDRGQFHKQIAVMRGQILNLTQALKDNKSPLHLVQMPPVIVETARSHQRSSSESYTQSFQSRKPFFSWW
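ADP-Glo luminescence measured ADP generated by PI4K2A enzyme (4 ug/mL before mixing) with 1.2 mM PI substrate (pre-mix) and 300 microM ATP (pre-mix). Tris pH7.5 buffer with MgCl2, Triton X-100; 1 h reaction at ambient temperature.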
KB-3-1 tox: qHTS assay for MDR1-selective chemotherapeutics: Primary screen using the parental adenocarcinoma cell KB-3-1 | AID 1347075, 2019 | 400,000 compounds, 1.4% hits | Potency, µM (doses to about 46.1 µM), hits mostly cytotoxic | KB-3-1 viability, CellTiter-Glo ATP luminescence, 72 h; further: nearly all actives have a fitted effect of over 60% in size
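72 h, 37 °C compound treatment of KB-3-1 parental cells; CellTiter-Glo added, 10 min, luminescence read. Data corrected against DMSO-only plates and normalized before curve fitting.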
A549 tox: Nrf2 qHTS screen for inhibitors: counterscreen for cytotoxicity; A549 ARE-Fluc cells, CellTiter-Fluor viability, 18-24 h; Potency, µM (titrated, usually from 46 µM), most hits filed as inhibitors; 390,000 compounds, 0.16% hits; AID 504648, 2011
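A549 ARE_Fluc cells in 5% FBS OPTI-MEM were exposed to compounds in concentration-response for 18-24 h at 37 deg C. Viability was read by CellTiter-Fluor fluorescence (Ex 405/Em 525) after 30 min, before the luciferase read.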
Nrf2 inh: Nrf2 qHTS screen for inhibitors | 360,000 compounds, 2.1% hits | A549 ARE-Fluc reporter, luciferase luminescence, 18-24 h | Potency, µM (titrated, usually from 46 µM), actives largely listed as inhibitors; further: nearly all actives have a fitted effect of over 60% in size
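A549 ARE_Fluc cells (5000/well, 5% FBS OPTI-MEM) pre-incubated 2 h, then treated with compounds 18-24 h at 37C/5% CO2 in concentration-response. CellTiter-Fluor viability read first; BugLite luciferase luminescence after 15 min at room temperature gives Nrf2 activity.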
Each line names hits and unclear results; the compound was inactive in the other large screens. Unless noted, the call rests on the fitted dose curve; in most records, active means well fitted curve in the direction sought with a large enough effect; inconclusive means small, poorly fitted or top-dose-only effect, or another doubt; inactive means no such curve, though single readings can be large; an effect the other way counts as inactive or inconclusive.

Brc1ccc(-c2csc3[n+]2CCCCC3)cc1	KB-V1 MDR tox inconclusive, KB-3-1 tox inconclusive, Nrf2 inh 16.4µM
CCn1c2ccccc2c2nnc(SCC(=O)NC(CC(C)C)C(=O)OC)nc21 (centres undefined)	KB-V1 MDR tox 5.17µM
Cc1cnc(CNC(=O)CC2C(=O)NCCN2Cc2ccccc2C(F)(F)F)cn1 (centres undefined)	PI4K2A inh -60.5 (no result: KB-V1 MDR tox, KB-3-1 tox)
S=C(N/N=C/c1ccc(Cl)c(Cl)c1)Nc1ccccc1Cl	KB-3-1 tox 21µM, A549 tox inconclusive, Nrf2 inh inconclusive
CN(C)c1ccc(/C=C/c2ccncc2)cc1	KB-3-1 tox inconclusive
Cn1c(=O)c2c(nc(NCc3ccc4c(c3)OCO4)n2Cc2ccc(F)cc2)n(C)c1=O	KB-V1 MDR tox inconclusive, KB-3-1 tox inconclusive, Nrf2 inh 23µM
O=C(N/N=C/c1ccc([N+](=O)[O-])o1)c1ccc2c(c1)OCO2	Giardia kill -91.4, KB-V1 MDR tox inconclusive, KB-3-1 tox inconclusive, A549 tox inconclusive, Nrf2 inh inconclusive
CCC(=O)N1CCN(c2ccc(NC(=S)NC(=O)c3ccc(OC)c([N+](=O)[O-])c3)cc2)CC1	none
CCOCc1nnc(NC(=O)c2cc(OC)c(OC)cc2[N+](=O)[O-])s1	none
CCN1CCN(C(=S)NC(=O)c2cccs2)CC1	Nrf2 inh inconclusive
COc1ccc(-c2c(C(C)=O)c(C)nc3sc4c(=N)n(N)cnc4c23)cc1	KB-V1 MDR tox 18.4µM, KB-3-1 tox inconclusive
O=C(N/N=C\c1ccc(-c2ccc([N+](=O)[O-])cc2)o1)c1ccc2c(c1)OCO2	none
Cc1c(C(=O)Nc2cccc(F)c2)oc2c1-c1nn(Cc3c(F)cccc3Cl)cc1CC2	Nrf2 inh inconclusive (no result: Giardia kill, KB-V1 MDR tox, KB-3-1 tox)
COc1cc(NC(=O)CSc2ncnc3c2cnn3Cc2ccccc2)cc(OC)c1	Nrf2 inh inconclusive
CCC(C)[C@H](NC(=O)OC(C)(C)C)C(=O)N[C@@H](Cc1ccccc1)C(=O)OC (some centres undefined)	none (no result: Giardia kill, KB-V1 MDR tox, KB-3-1 tox, A549 tox, Nrf2 inh)
C[n+]1c2n(c3ccccc31)N=C(c1ccc(-c3ccccc3)cc1)CS2	A549 tox inconclusive, Nrf2 inh 10µM
CCN(CC)C(=O)[C@H]1CC(CC(=O)NC(C)(C)C)C(=O)N2CCc3c([nH]c4ccccc34)[C@]12C (some centres undefined)	none
CC1(C)C(=O)N(CC(=O)Nc2ccc(OC(F)(F)F)cc2)c2ccccc21	none (no result: Giardia kill, Nrf2 inh)
CCc1ccc(NC(=O)c2nc(SCc3ccccc3F)ncc2Cl)cc1	none (no result: Giardia kill, PI4K2A inh, A549 tox, Nrf2 inh)
O=C(Cc1cccc2ccccc12)Nc1ccc(OC(F)F)c(Cl)c1	KB-V1 MDR tox 21µM, KB-3-1 tox inconclusive
CC(OC(=O)c1cccc(N(C)C)c1)C(=O)N1CCc2ccccc2C1 (centres undefined)	KB-V1 MDR tox 8.2µM
O=c1[nH]c(CSc2ncccn2)nc2c1cnn2-c1ccccc1	KB-V1 MDR tox inconclusive
C=C1C(=O)OC2CC1C(O)CC(C)=CCCC(C)=CC(O)CC2C (centres undefined)	KB-V1 MDR tox inconclusive, KB-3-1 tox inconclusive, A549 tox 15µM, Nrf2 inh 9.2µM
Nn1cnnc1N/N=C/c1ccc(Cl)c([N+](=O)[O-])c1	KB-V1 MDR tox inconclusive, PI4K2A inh -52
CC(C)N(C(=O)[C@H]1C[C@H](CC(=O)NCCC2=CCCCC2)C(=O)N2CCc3c([nH]c4ccc(Cl)cc34)[C@]12C)C(C)C	Giardia kill inconclusive, KB-V1 MDR tox inconclusive, A549 tox inconclusive, Nrf2 inh 21µM
CCN1C(=O)C(=O)N(CC(=O)c2cc(C)n(C3CC3)c2C)C1=O	Nrf2 inh inconclusive
CCOCCCNC(=O)C1CCN(S(=O)(=O)c2cc3c(cc2Br)CCN3C(=O)CC)CC1	none (no result: Giardia kill, KB-V1 MDR tox, KB-3-1 tox, A549 tox, Nrf2 inh)
COc1ccc(Cc2nnc(NC(=O)c3ccccc3[N+](=O)[O-])s2)cc1	none
COc1cc(OC)cc(C(C)c2ccc(-c3ccccc3)cc2)c1 (centres undefined)	none (no result: Giardia kill, KB-V1 MDR tox, KB-3-1 tox, A549 tox, Nrf2 inh)
COc1ccc(CCNC(=O)C(=O)NCc2ccc(C)cc2)cc1OC	KB-V1 MDR tox 21µM
O=C(NCCc1ccccc1)OCc1cn(-c2cccc(Cl)c2)nn1	none (no result: Giardia kill, KB-V1 MDR tox, KB-3-1 tox, A549 tox, Nrf2 inh)
COc1cc(/C=N/Nc2nc3c(c(=O)n(C)c(=O)n3C)n2Cc2ccccc2)ccc1OC(=O)c1ccco1	KB-V1 MDR tox 9.2µM, KB-3-1 tox inconclusive, A549 tox inconclusive, Nrf2 inh inconclusive
CCOc1ccc(OCCCCOc2ccccc2C(C)=O)cc1	none
COc1ccc(NC(=O)/C(C#N)=C\c2cc(C)n(-c3ccc4c(c3)OCO4)c2C)cc1	KB-V1 MDR tox 2.06µM, KB-3-1 tox inconclusive
COc1c(O)ccc(/C=N/NC(=O)c2ccc3c(c2)OCCO3)c1[N+](=O)[O-]	Nrf2 inh 5.17µM
Cc1nn(C)c(C)c1S(=O)(=O)N(CC(=O)N1CCN(c2ccccc2)CC1)c1ccc(C(C)C)cc1	none (no result: Giardia kill)
COc1ccc(CCNC(=O)COc2ccc(S(=O)(=O)NCC(C)C)cc2Cl)cc1OC	Nrf2 inh 21µM
Cc1c(N2C(=O)/C(=C\c3ccc(N(C)C)cc3)N(C)C2=S)c(=O)n(-c2ccccc2)n1C	A549 tox 15µM
COc1ccccc1-c1nnc(Nc2nc3c(OC)cccc3s2)o1	KB-V1 MDR tox inconclusive, KB-3-1 tox 0.41µM, Nrf2 inh inconclusive
c1ccc(Cc2nnc3sc(-c4ccccn4)nn23)cc1	KB-V1 MDR tox 16µM, KB-3-1 tox inconclusive, A549 tox inconclusive (no result: Nrf2 inh)

Source: PubChem (National Center for Advancing Translational Sciences (NCATS))
